15-hLO inh = 15-hLO (ALOX15) enzyme inhibition; P16050; purified 15hLO-1, xylenol orange hydroperoxide absorbance; Potency, µM (doses to about 57.1 µM), for inactives: top-dose activity change, negative = inhibition, actives largely listed as inhibitors; hit rate 1.4% among 74,000; also: % is scaled to controls: 0 for no effect and ±100 for the full control effect; nearly all actives have a fitted effect of over 55% in size
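Purified human 15hLO-1 (40 nM) in 25 mM Hepes pH 7.5, 0.01% Triton X-100, preincubated 15 min RT with compound, then 50 uM arachidonic acid for 6 min. Hydroperoxide read by ferrous/xylenol orange, 30 min; 573/405 nm absorbance ratio gave progress.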
Casp1 inh = allosteric or competitive inhibitors of human caspase-1 | P29466 | Potency, µM (titrated, usually from 57.5 µM), for inactives: top-dose activity change, negative = inhibition, most hits filed as inhibitors | hit rate 0.03% among 75,000 | Caspase-1 enzyme, Ac-WEHD-AFC fluorogenic rate | AID 900;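 also: plate controls were vehicle for no effect and no substrate for full effect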
Target sequence (P29466 120-297 limits assumed): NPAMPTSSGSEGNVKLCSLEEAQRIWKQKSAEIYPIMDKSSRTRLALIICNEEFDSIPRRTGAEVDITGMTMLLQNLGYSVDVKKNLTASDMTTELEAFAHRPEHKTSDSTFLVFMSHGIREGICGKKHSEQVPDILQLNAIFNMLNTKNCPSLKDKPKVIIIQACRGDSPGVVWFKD
Target sequence (P29466 317-404 limits assumed): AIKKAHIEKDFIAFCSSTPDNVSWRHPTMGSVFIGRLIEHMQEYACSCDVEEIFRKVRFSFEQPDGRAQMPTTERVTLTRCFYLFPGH
Tau fil binding = binders of human tau filaments; P10636; recombinant tau filaments, thioflavin S fluorescence, 15 h; filaments grown with octadecylsulfate alongside compound; Potency, µM (titrated, usually from 57.1 µM), for the others: at the top dose activity change, negative = inhibition; hit rate 2% among 71,000; AID 596;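 also: % is scaled to controls: 0 for no effect and ±100 for the full control effect; actives lower thioflavin S fluorescence by blocking filaments or displacing dye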
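Quantitative HTS: thioflavine S signal from ODS-induced tau filaments, excited at 450 nm, emission 510 nm. Conditions: 1 uM tau, 30 uM ODS, 15 h at 37 C, pH 7.4.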
ERK AVP block = inhibitors of vasopressin-stimulated ERK signaling pathway; hit rate 0.99% among 72,000; HEK293-V1b, vasopressin-stimulated pERK AlphaScreen; Potency, µM (titrated, usually from 57.5 µM), for inactives: at the top dose activity, negative = inhibition, most hits filed as inhibitors; also: % is scaled to controls: 0 for no effect and ±100 for the full control effect; nearly all actives have a fitted effect of over 55% in size
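HEK293 cells stably expressing V1b receptor, preincubated 30 min at 37 °C with compound, then stimulated 5 min with 25 nM vasopressin. Phospho-ERK by AlphaScreen SureFire after 5 h RT; normalized to DMSO and vasopressin; AC50 by Hill fit.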
Casp7 inh = allosteric or competitive inhibitors of human caspase-7; recombinant caspase-7, Ac-DEVD-AFC fluorescence rate; AID 889; Potency, µM (top dose mostly 57.5 µM), inactives show top-dose activity change, negative = inhibition, usual class: inhibitors; P55210; hit rate 0.02% among 75,000; active = well fitted inhibition curve with a large enough effect in the main read-out, with a control signal flat, not every such curve was filed as active; inconclusive = small, poorly fitted or top-dose-only effect, or a change in a side signal; also: % of control where 0% means no effect
Target sequence (P55210 24-198 limits assumed): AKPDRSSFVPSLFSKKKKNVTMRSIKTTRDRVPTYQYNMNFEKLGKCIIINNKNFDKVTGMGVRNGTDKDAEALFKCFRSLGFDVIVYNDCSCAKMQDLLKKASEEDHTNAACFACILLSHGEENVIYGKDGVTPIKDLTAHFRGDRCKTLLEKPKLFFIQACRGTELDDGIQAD
Target sequence (P55210 207-303 limits assumed): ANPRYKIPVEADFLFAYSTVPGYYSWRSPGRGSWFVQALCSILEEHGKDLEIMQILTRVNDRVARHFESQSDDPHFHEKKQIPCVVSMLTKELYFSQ
* hit, by the source's call; i = inactive; ? = inconclusive; . = no result given; [ ] = remark or other dose. In the library only some 3.9% were active in any assay of this set; here they are far more common. Unless noted, calls follow the shape of the dose curve; as a rule, active = well fitted curve in the direction sought with a large enough effect; inconclusive = small, poorly fitted or top-dose-only effect, or another doubt; inactive = no such curve, though single readings can be large; an effect the other way counts as inactive or inconclusive. Potency is read from the fitted curve at half-maximal effect.

SMILES	15-hLO inh	Casp1 inh	Tau fil binding	ERK AVP block	Casp7 inh
C[N@@+]1(CC[N@@+]2(C)CCC[C@H]2c2cccnc2)CCC[C@@H]1c1cccnc1	132.0%[11.4 µM]	-2.3%[11.5 µM]	?	-3.7%[11.5 µM]	-2.6%[11.5 µM]
COc1ccc(CN(Cc2cc3cc4c(cc3[nH]c2=O)OCO4)C(=O)NC2CCCCC2)cc1	15.8µM*	-6.0%	46.7%	?	-3.1%
COc1ccccc1OCC(=O)Nc1ccc(O)cc1C(=O)O	5.8%	1.3%	-2.9%	-10.4%	0.0%
COc1ccccc1CNc1ncnc2ccc(-c3cccc(C#N)c3)cc12	-9.7%	-3.9%	i	?	-5.6%
Cc1cc2cc(CNC(=O)c3ccc4c(c3)OCO4)ccc2n1C	20µM*	-19.5%	?	30.5%	-23.0%
Oc1ccc(Br)cc1CN1CCCCCCC1	-7.0%[11.4 µM]	-1.5%	-1.2%[11.4 µM]	0.2%	0.0%
Cc1c(N/C=C/C(=O)c2cccs2)c(=O)n(-c2ccccc2)n1C	25.1µM*	-2.6%	-16.5%	-2.7%	-1.4%
COc1ccc(-c2nc(C(=O)N3CCN(C)CC3)sc2-c2ccc(OC)cc2)cc1	-4.5%[25.6 µM]	-16.9%	?	2.1%	-27.8%
Oc1ccc(N2CCN(c3ncnc4sc5c(c34)CCC5)CC2)cc1	3.16µM*	-3.3%	-19.3%	?	.
CN(Cc1cc(C(C)(C)C)cc(Br)c1O)Cc1cc(C(C)(C)C)cc(Br)c1O	-2.8%[11.4 µM]	3.7%[11.5 µM]	0.1%[11.4 µM]	4.4%[11.5 µM]	-1.4%[11.5 µM]
Cc1ccc2oc(-c3ccccc3)c(O)c(=O)c2c1	4.9%[25.6 µM]	-1.8%	31.6µM*	26.4%	0.8%
Cc1nn(-c2ccccc2)c2[nH]c(=O)c(CNc3ccc(N4CCOCC4)cc3)cc12	12.6µM*	-8.9%	20µM*	-17.5%	-4.4%
Cc1cccc(C(=O)O)c1C[C@H]1NCC[C@H]2c3ccccc3N[C@@H]12	4.7%[11.4 µM]	-3.7%[11.5 µM]	-0.1%[11.4 µM]	-2.0%[11.5 µM]	-10.1%[11.5 µM]
Cc1nc2sccn2c1-c1nc(-c2cc3ccccc3o2)cs1	0.2%	-2.6%	430.4%	-18.3%	-1.7%
COc1ccc(OCC(=O)N(C)Cc2ccccc2)cc1	3.1%	-1.7%	4.9%	?	-1.6%
O=C(OCCN1C(=O)c2ccccc2C1=O)c1cc(=O)[nH]c2ccccc12	-7.5%	0.7%	-25.6%	-5.1%	-4.2%
CCOC(=O)c1c(C)c(C(=O)NCCOC)c(C)n1CC	3.1%	-2.6%	-9.3%	?	1.6%
Cn1c(SCC(=O)c2cc3ccccc3o2)nnc1-c1ccccc1	-2.7%	-3.1%	3.6%	.	-0.6%
COC(=O)[C@@]1(Cc2ccccc2)[C@H]2c3cc(C(=O)N(C)C)n(Cc4ccsc4Br)c3C[C@H]2CN1C(=O)c1ccccc1	.	-4.3%	16.7%	6.7%	-16.7%
CC(C)CO/N=C1/[C@H]2O[C@@H]2[C@@H](O)[C@H]2[C@H]1CCn1c(=O)n(C)c(=O)n12	10.5%[11.4 µM]	-1.1%[11.5 µM]	.	0.8%[11.5 µM]	1.2%[11.5 µM]
CC(=O)c1cccc(NC(=O)Cc2cccs2)c1	?	-2.8%	3.98µM*	-16.0%	-11.2%
O=c1c(-c2cccc(Cl)c2)nc2cncnc2n1Cc1ccccc1	-41.4%	-7.3%	-15.1%	-16.0%	-7.2%
Cc1c(N)c(=O)n(-c2ccccc2)n1C	-1.4%	0.5%	4.6%[25.6 µM]	2.0%	0.8%
CCN(CC)c1ccc(NC(=O)c2cnc3ccccn3c2=O)c(C)c1	-18.9%	-2.2%	.	.	1.6%
COC(=O)c1cc2c([nH]c3ccccc32)c(C)n1	-40.9%	-2.8%	13.9%	31.6µM*	1.8%
SMILES	15-hLO inh	Casp1 inh	Tau fil binding	ERK AVP block	Casp7 inh
COc1ccc(N2CCN(c3nc(=S)n(-c4ccccc4)c(C)c3C(C)=O)CC2)cc1	15.8µM*	-10.4%	5.01µM*	?	-29.5%
COCCNc1ncnc2ccc(-c3ccc(C(=O)N(C)C)cc3)cc12	11.3%	-0.1%	8.3%	-10.1%	-2.5%
COCC(=O)Nc1ccc(N(C)C)cc1	-20.1%	0.1%	-4.4%	-9.6%	2.9%
O=C(c1ccc(Cc2nc3ccccc3[nH]2)cc1)N1CCOCC1	-7.5%	-0.9%	.	.	-1.8%
Cc1c[nH]c(=O)n(CCCN2CCN(c3ccccc3OCC(F)(F)F)CC2)c1=O	-10.9%[25.6 µM]	1.4%	?	-11.1%	-0.1%
CCC[C@@H]1C[C@@]1(CCC)C(NC(=O)c1ccco1)c1ccc(Cl)cc1 (some centres not stated)	.	-3.3%	-6.6%	-3.4%	-3.6%
COc1ccccc1-c1ccc2ncnc(NCc3ccccc3)c2c1	9.8%	-6.1%	61.7%	15.8µM*	-5.0%
CC(C)[N+]1(C)[C@@H]2CC[C@H]1CC(OC(=O)[C@@H](CO)c1ccccc1)C2 (some centres not stated)	7.1%[25.6 µM]	2.2%	?	9.6%	0.3%
O=c1cnc2cnc(N3CCNCC3)nc2n1C1CC1	1.1%	.	9.7%	3.1%	?
O=C(Nc1ccc(F)cc1)N(Cc1ccco1)Cc1cc2cc3c(cc2[nH]c1=O)OCO3	-26.9%	-10.3%	187.9%	20µM*	-6.2%
CC(C)c1cccc2nc3c(c([Si](C)(C)C)c12)Cn1c-3cccc1=O	.	.	31.6µM*	34.9%	?
COc1ccc(N2C(=O)C(Cl)=C(N(CCO)Cc3ccccc3)C2=O)cc1	-6.5%	-0.9%	-4.6%	12.6µM*	1.2%
COc1ccc(OCc2nnc3n2N=C(c2ccc(OC)cc2)CS3)cc1	-6.7%	-2.0%	56.4%	25.1µM*	-2.7%
c1ccc(-c2nc3nonc3nc2-c2ccccc2)cc1	-8.1%	-6.8%	?	12.6µM*	-7.9%
Cc1ccc(-c2[nH]nc3c2C(c2cccnc2)C(C#N)=C(N)O3)cc1 (configuration not stated)	-12.1%	-0.9%	-7.5%	12.6µM*	1.8%
O=C(NCc1ccc2c(c1)OCO2)c1cccc(C(=O)NCc2ccc3c(c2)OCO3)c1	-20.9%	-1.3%	6.8%	?	0.3%
O=C(CSc1nc2ccc(S(=O)(=O)N3CCOCC3)cc2[nH]1)N1CCOCC1	7.94µM*	-3.1%	-9.6%	38.9%	1.2%
COc1ccc(CCNC(=O)CC2Nc3ccccc3NC2=O)cc1 (configuration not stated)	-1.3%	-5.7%	12.6µM*	?	-7.4%
CCCn1c(=N)c(C(=O)NCC2CCCO2)cc2c(=O)n3cccc(C)c3nc21 (configuration not stated)	-1.3%	.	-13.7%	-11.2%	?
O=C1C2C3CCCC3=C3CCCC3C2C(=O)N1c1ccc(F)cc1 (configuration not stated)	3.16µM*	?	56.2%	-12.8%	-17.4%
Cc1cc2cc(CNC(=O)c3cc4ccccc4o3)ccc2n1C	?	-5.5%	15.8µM*	11.6%	-5.2%
Cn1c(=O)c2cc(S(=O)(=O)N3CCOCC3)ccc2n(C)c1=O	14.4%	0.2%	0.6%	12.2%	1.7%
Cc1cccc(CNc2ncncc2-c2ccc(C(=O)N(C)C)cc2)c1	-19.5%	-4.2%	-4.7%	-12.6%	-8.4%
CN1CCN(c2ccc(NC(=O)COc3ccccc3Cl)cc2)CC1	-1.8%	-4.2%	15.8µM*	-26.2%	1.1%
Cc1onc(-c2ccccc2)c1C(=O)Nc1ccc2c(c1)OCO2	0.1%	-2.2%	15.8µM*	-19.5%	-4.6%
Cc1ccccc1OCCCC(=O)Nc1ccc(N2CCOCC2)cc1	-25.3%[11.4 µM]	-2.0%	3.16µM*	-19.6%	0.7%
COC(=O)C/C=C\[C@@H](C)[C@H]1C=C[C@H](O)[C@@H](CO)O1	14.5%[11.4 µM]	2.4%[11.5 µM]	.	4.4%[11.5 µM]	2.0%[11.5 µM]
